Screens as filed in PubChem BioAssay.
FMDV inh – blocks foot and mouth disease virus; FMDV antiviral cell-based qHTS; Potency, µM (series often up to 57.9 µM), inactives show at the highest dose activity change, negative = inhibition, most hits filed as inhibitors; 410,000 compounds, 1.2% hits; AID 1159524; calls by dose curve; tested in HEK293T cells; note: read-out not given here; potency is the fitted concentration of half-maximal effect; nearly all actives have a fitted effect of over 45% in size
AmpC no deterg – blocks E. coli AmpC beta-lactamase in detergent-free assay; 330,000 compounds, 0.52% hits; P00811; Potency, µM (highest dose often 57.1 µM), without a hit: top-dose activity change, negative = inhibition, hits mostly inhibitors; AID 485341; AmpC nitrocefin hydrolysis, absorbance 480 nm, 0.0001% Triton;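 note: potency is the fitted concentration of half-maximal effect; plate controls were no compound for no effect and no enzyme for full effect; nearly all actives have a fitted effect of over 20% in size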
Target sequence (P00811 whole entry, looked up): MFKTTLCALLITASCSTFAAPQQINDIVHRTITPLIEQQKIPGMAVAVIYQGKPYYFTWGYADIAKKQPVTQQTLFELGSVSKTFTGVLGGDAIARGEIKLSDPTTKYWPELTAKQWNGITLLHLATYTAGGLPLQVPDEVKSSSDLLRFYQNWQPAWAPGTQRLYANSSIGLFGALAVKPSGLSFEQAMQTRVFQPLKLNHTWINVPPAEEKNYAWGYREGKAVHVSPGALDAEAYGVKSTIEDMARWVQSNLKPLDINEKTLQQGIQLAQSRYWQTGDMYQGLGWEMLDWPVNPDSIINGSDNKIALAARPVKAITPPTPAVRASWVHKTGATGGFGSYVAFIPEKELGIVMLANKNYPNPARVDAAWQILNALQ
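AmpC (5.3 nM in the dispensed reagent) in 20 mM phosphate pH 7.0 with 0.01% (detergent screen) or 0.0001% Triton X-100 was preincubated with compounds for 15 min at room temperature. Nitrocefin was then added from an 800 uM solution, and hydrolysis was followed at 480 nm.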
HCV inh – blocks hepatitis C virus | 340,000 compounds, 3.4% hits | Huh7.5.1 HCVcc-Cre infection, luciferase reporter, 44 h | AID 651820 | Potency, µM (doses to about 41.8 µM), for the others: at the top dose activity change, negative = inhibition, hits mostly inhibitors; note: potency is the fitted concentration of half-maximal effect
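1,000 cells/well; 4 h culture; + compound; + HCVcc-Cre (~0.5 moi); 44 h; luciferase substrate, RT 15 min; read 15 sec.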
AmpC detergent – AmpC beta-lactamase inhibition with detergent present; 370,000 compounds, 0.041% hits; AID 485294; AmpC hydrolysis of nitrocefin, absorbance 480 nm, 0.01% Triton; Potency, µM (titrated, usually from 114 µM), inactives show top-dose activity change, negative = inhibition, actives largely listed as inhibitors;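 note: potency is the fitted concentration of half-maximal effect; 0% = no-compound wells and -100% = no-enzyme wells; nearly all actives have a fitted effect of over 25% in size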
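AmpC (5.3 nM in the dispensed reagent) in 20 mM phosphate pH 7.0 with 0.01% (detergent screen) or 0.0001% Triton X-100 was preincubated with compounds for 15 min at room temperature. Nitrocefin was then added from an 800 uM solution, and hydrolysis was followed at 480 nm.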
HCMV antiviral – blocks human cytomegalovirus replication; HFF cells, HCMV-luciferase reporter, 72 h; stronger effect = lower value; activity change, negative = inhibition, % at 57.5 µM; 410,000 compounds, 4.5% hits; AID 1259415; in the data active = activity change below about -60%; inconclusive = no clear call, values can overlap the other calls; inactive = above about -39%
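Screen run at 2 compound doses on HFFs infected with reporter HCMV, MOI 1 PFU/cell. Luciferase activity from cell lysates at 72 h post infection gave inhibition relative to buffer-only and Salinomycin wells.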
* marks the source's active call; other numbers are inactive results; ? = inconclusive; . = not tested or not shown. In the library only some 7.3% were active in any assay of this set; here they are far more common. Unless noted, calls come from the whole dose curve; as a rule, active = well fitted curve in the direction sought with a large enough effect; inconclusive = small, poorly fitted or top-dose-only effect, or another doubt; inactive = no such curve, though single readings can be large; an effect the other way counts as inactive or inconclusive. Unless noted, % is set by controls: 0 for no effect and ±100 for the full control effect.

SMILES	FMDV inh	AmpC no deterg	HCV inh	AmpC detergent	HCMV antiviral
O=C(Nc1cccc(/C=C/c2ccccn2)c1)c1ccc(-n2cncn2)c([N+](=O)[O-])c1	?	?	?	-8.9%	-22.6
COc1ccc(NC(=O)NNC(=O)c2ccc(-c3ccccc3)cc2)cc1	13.5%	-48.0%	?	3.1%	4.4
COc1ccc(-c2nnc(SCC(=O)Nc3ccc(F)cc3)s2)cc1	12.0%	.	.	2.0%	-11.9
Clc1ccc2nc(C3CCN(Cc4ccccc4)CC3)[nH]c2c1	-9.2%	-27.2%	?	-2.8%	-27.1
CN(C)CCCNc1ncnc2oc(-c3ccccc3)c(-c3ccccc3)c12	-22.7%	18.0%	3.55µM*	-8.5%	?
CCOC(=O)c1cnc2ccc(Cl)cc2c1Nc1ccc(N2CCOCC2)cc1	22.4µM*	.	.	11.0%	8.7
Cc1ccsc1C(=O)N1CCCC(N2CCN(c3cccc(Cl)c3)CC2)C1 (stereo not drawn)	?	-0.6%	?	0.1%	-63.5*
CC1CC(C)CN(S(=O)(=O)c2ccc(C(=O)Nc3nnc(-c4cccs4)o3)cc2)C1 (stereo not drawn)	-21.7%	-47.1%	?	-15.6%	-70.2*
CC(C)c1ccc(CN2CCN(C(=O)CCl)CC2)cc1	17.8µM*	-7.7%	11.2µM*	-7.9%	-68.8*
COc1ccc(-c2cc(OC)c3ccccc3n2)cc1	23.8%	-10.7%	?	-14.6%	32.5
CCCS(=O)(=O)NC(=O)C1(C)CCCN(C(=O)CCc2ccccc2)C1 (stereo not drawn)	.	.	.	.	-65.1*
COc1ccc(CNC(=O)c2cnn(-c3nccc(-c4ccco4)n3)c2C)cc1OC	35.0%	.	.	.	.
N#Cc1ccccc1NC(=O)CSC1=Nc2ccccc2C2CC=NN12 (stereo not drawn)	?	-27.5%	-11.6%	1.2%	-60.1*
CCN(CC)C(=O)c1nc[nH]c1C(=O)N1CCN(c2ccccc2)CC1	-6.9%	-2.5%	1.1%	1.6%	?
CCc1nn2c(=O)cc(COC(=O)c3ccc(NC(=O)c4cccs4)cc3)nc2s1	-21.3%	.	.	10.5%	12.7
Cc1ccc2c(c1)N(CC(=O)NCCCc1ccccc1)C(=O)c1cccnc1O2	?	1.8%	-21.5%	-13.4%	-61.7*
COc1cccc(C2NC(=S)NC3=C2CCc2ccccc23)c1 (stereo not drawn)	-2.4%	-30.9%	?	-2.3%	?
Cc1cccc(N2C(=O)C(Oc3ccc(Cl)cc3Cl)C2C(=O)O)c1C (stereo not drawn)	?	-12.5%	32.3%	-3.4%	-9.9
CC(C)c1nc2oc3c(NCC4CCCO4)ncnc3c2c2c1CCC2 (stereo not drawn)	?	109.1%	11.2µM*	-12.7%	-5.0
CCOCCCNC(=S)NCCCNc1nc2ccc(C)cc2cc1C#N	.	114.9%	.	0.5%	-90.6*
Cc1cc(C)c(C(=O)/C=C/c2ccco2)c(=O)[nH]1	27.3%	-16.0%	-4.7%	0.7%	23.0
COc1ccc(NC(=O)CN(C)C(=O)C(Sc2ccccc2)c2ccccc2)cc1 (stereo not drawn)	-27.8%	-19.8%	?	-0.9%	-71.9*
Cc1ccc(S(=O)(=O)N2CCOCC2)cc1NC(=O)COC(=O)CSc1ccc(Br)cc1C	2.2%	34.3%	9.9%	0.5%	-96.0*
Cc1c(C(=O)Nc2nnc(C(F)(F)F)s2)oc2ccccc12	35.7%	-14.3%	.	-15.5%	-84.5*
CCOC(=O)C1CCCN(S(=O)(=O)c2c(C)noc2C)C1 (stereo not drawn)	2.8%	-4.7%	10.6%	-12.1%	-12.1
SMILES	FMDV inh	AmpC no deterg	HCV inh	AmpC detergent	HCMV antiviral
C[C@H]1[C@@H](NC(=O)Nc2ccccc2)CC[C@@]23CCCN2C(=O)CCC[C@@H]13	.	.	.	.	-0.2
Cc1[nH]c2ccccc2c1/C=N/NC(=O)c1cccc(F)c1	6.0%	-30.0%	-3.1%	0.1%	-30.2
Cc1ccc(CNC(=O)c2ccc3nc4[nH]c5ccccc5c4nc3c2)cc1	.	-29.9%	4.0%	?	-101.9*
CCOc1ccc(Nc2nc3ccccc3n3nnnc23)cc1	7.5%	-22.4%	13.0%	-20.0%	-18.7
COc1ccc(C(=O)NCCNC(=O)c2ccccn2)cc1	12.6%	-19.1%	20.9%	0.0%	-9.4
CCn1c(-c2ccccc2)ccc(C#N)c1=O	-20.4%	-11.7%	?	-8.7%	19.2
CCOC(=O)C1CCCN(C(=O)c2ccc(Cn3c(=S)[nH]c4cc(C(=O)OC)ccc4c3=O)cc2)C1 (stereo not drawn)	-26.3%	-17.7%	?	?	47.5
Cn1c(NCc2ccco2)nc2c1c(=O)n(Cc1ccc(Cl)c(Cl)c1)c(=O)n2C	31.6µM*	-9.7%	15.0%	-13.7%	19.3
CCCCN(C(=O)c1ccc2c(c1)NC(=O)CS2)c1ccccc1	-19.1%	-13.1%	?	2.4%	-100.3*
CC(=O)/C=C/c1ccccc1	-3.2%	5.0%	10.3%	.	-27.8
C[C@H](NC(=O)c1ccccn1)C(O)c1nc2ccccc2[nH]1 (stereo partly drawn)	.	.	.	.	-1.9
CCN(NC(=O)C(O)(c1ccccc1)c1ccccc1)C(=O)c1ccccc1	0.0%	-20.9%	-4.1%	-16.3%	-5.4
CC(C)CC(OC(=O)c1ccco1)C(=O)NC1CCCC1 (stereo not drawn)	-3.2%	10.2%	-16.8%	-8.8%	5.5
Cc1ccc2cc(CN(CC(C)C)S(=O)(=O)c3cccc4nonc34)c(=O)[nH]c2c1	-19.4%	-26.9%	5.4%	-0.2%	-9.0
COc1ccccc1-c1nc(NCCN2CCOCC2)c2ccccc2n1	3.6%	.	.	.	.
N#CCCCC1(CCCC#N)OCCO1	-24.9%	.	15.9%	.	13.4
O=C(c1cc(COc2ccc(F)cc2Cl)on1)N1CCC(c2ccncc2)CC1	-27.5%	114.8%	12.6µM*	9.9%	-67.1*
Cc1ccccc1CN1Cc2cnnn2-c2ccccc2C1C#N (stereo not drawn)	12.6µM*	.	?	.	-98.5*
N=C1SC(c2ccccc2)C(=O)N1c1ncc(Cc2ccccc2)s1 (stereo not drawn)	?	31.6µM*	8.8%	7.8%	-12.9
Cc1ccc(-n2nc(C)c(C(=O)Nc3cccc(C(=O)NC4CC4)c3)n2)c(C)c1	28.2µM*	30.5%	11.2µM*	-5.3%	?
CCCCCOC(=O)C1C(c2ccccc2)C(C(=O)O)C1c1ccccc1 (stereo not drawn)	-22.6%	-15.8%	23.9%	?	-93.1*
CCNC(=O)C1CCN(c2nc3ccccc3nc2C(F)(F)F)CC1	-13.1%	.	.	4.9%	-3.0
